Test results as given in PubChem BioAssay (EPA / NIEHS).
Inconclusive results are not listed. Active and inactive are the calls of the source. Rule for the calls: active = hit-call score of the fitted dose curve at least 0.9, where 1 is the maximum; inconclusive = response in the unintended direction; inactive = score below 0.9.

target: Ratio of Nucleoli Translocation and Cytoplasm, AR (gene 367) (UniProt P10275); assay: UPITT_HCI_U2OS_AR_TIF2_Nucleoli_Cytoplasm_Ratio_Agonist: University of Pittsburgh U2OS Androgen Receptor-Transcriptional Intermediary Factor 2 (AR-TIF2) Agonism High Content Imaging Assay for Ratio of Nucleoli Translocation and Cytoplasm (AID 2284000);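 note: hits raise the red nucleolar to cytoplasm ratio above vehicle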
Source text: UPITT_AR_TIF2_PPIB is a cell-based, high-content imaging assay that uses U2OS, a human osteosarcoma cell line, expressing a human androgen receptor fused to red fluorescent protein and the coactivator TIF2 fused to green fluorescent protein. UPITT_HCI_U2OS_AR_TIF2_Nucleoli_Cytoplasm_Ratio_Agonist is one of four assay components measured from the UPITT_AR_TIF2_PPIB assay. It is designed to make measurements of the ratio of red fluorescence localized in the nucleolar region of the cell nucleus to red fluorescence localized in the cytoplasm as detected with high-content fluorescent imaging.Data from the assay component UPITT_HCI_U2OS_AR_TIF2_Nucleoli_Cytoplasm_Ratio_Agonist was analyzed into 1 assay endpoint. This assay endpoint, UPITT_HCI_U2OS_AR_TIF2_Nucleoli_Cytoplasm_Ratio_Agonist, was analyzed in the positive analysis fitting direction relative to DMSO as the baseline of activity. Using a type of binding reporter, measures of receptor for gain-of-signal activity can be used to understand the binding at the pathway-level as it relates to the gene AR.
Daughter plates containing 2 uL of 10 mM compounds in DMSO were prepared and replicated from the 384-well Library of Pharmacologically Active Compounds (LOPAC) master plates using the Bravo outfitted with a 384-well transfer head. Aluminum adhesive plate seals were applied with an Abgene Seal-IT 100 (Rochester, NY) plate sealer, and the plates were stored at -20 C in a Matrical MatriMinistore (Spokane, WA) automated compound storage and retrieval system. For screening, LOPAC daughter plates were withdrawn from -20C storage, thawed to ambient temperature, centrifuged 1-2 min at 50 g, and the plate seals were removed before the transfer of 98 uL of serum-free tissue culture medium (SFM) into wells using the BioTek Microflo liquid handler (BioTek, Winooski, VT) to generate a 200 uM intermediate stock concentration of library compounds (2.0% DMSO). The diluted compounds were mixed by repeated aspiration and dispensation using a 384-well P30 dispensing head on the Evolution P3 (EP3) liquid handling platform (PerkinElmer, Waltham, MA) and then 5 uL of diluted compounds was transferred to the wells of assay plates. In the LOPAC screen, compounds were individually tested at a final concentration of 20 uM (0.2% DMSO). After the diluted compounds had been transferred from the daughter plates to the primary HCS assay plates, aluminum adhesive plate seals were applied and the diluted daughter plates were stored frozen at -20C. To confirm active compounds identified in the primary screen, we withdrew the LOPAC daughter plates containing the 200 uM intermediate concentration of library compounds (2.0% DMSO) from -20C storage, thawed them to ambient temperature, centrifuged them for 1-2 min at 50 g, and removed the plate seals. A work list was generated to direct the Multiprobe Janus liquid handling platform (PerkinElmer) to cherry pick 75 uL from the wells of the diluted daughter plates that were flagged active in the primary screen and to reformat these into a 384-well plate hit confirmation daughter plate. Five microliters of primary HCS active compounds was then transferred into triplicate wells of assay plates using a 384-well P30 dispensing head on the Evolution P3 (EP3) liquid handling platform (PerkinElmer). […] Daughter plates containing 2 uL of the serially diluted compounds in DMSO were prepared and replicated from the 384-well serial dilution master plates using the Bravo outfitted with a 384-well transfer head. Aluminum adhesive plate seals were applied and plates were stored at -20C. For testing in the bioassays, daughter plates were withdrawn from -20C storage, thawed to ambient temperature, centrifuged for 1-2 min at 50 g, and the plate seals were removed before the transfer of 38 uL of SFM into wells using the BioTek Microflo liquid handler (BioTek) to generate an intermediate stock concentration of library compounds ranging from 1.95 to 500 uM (5.0% DMSO). […]

Ratio of Nucleoli Translocation and Cytoplasm, AR (gene 367), sequence (P10275 whole entry, looked up, the tested form may be a part): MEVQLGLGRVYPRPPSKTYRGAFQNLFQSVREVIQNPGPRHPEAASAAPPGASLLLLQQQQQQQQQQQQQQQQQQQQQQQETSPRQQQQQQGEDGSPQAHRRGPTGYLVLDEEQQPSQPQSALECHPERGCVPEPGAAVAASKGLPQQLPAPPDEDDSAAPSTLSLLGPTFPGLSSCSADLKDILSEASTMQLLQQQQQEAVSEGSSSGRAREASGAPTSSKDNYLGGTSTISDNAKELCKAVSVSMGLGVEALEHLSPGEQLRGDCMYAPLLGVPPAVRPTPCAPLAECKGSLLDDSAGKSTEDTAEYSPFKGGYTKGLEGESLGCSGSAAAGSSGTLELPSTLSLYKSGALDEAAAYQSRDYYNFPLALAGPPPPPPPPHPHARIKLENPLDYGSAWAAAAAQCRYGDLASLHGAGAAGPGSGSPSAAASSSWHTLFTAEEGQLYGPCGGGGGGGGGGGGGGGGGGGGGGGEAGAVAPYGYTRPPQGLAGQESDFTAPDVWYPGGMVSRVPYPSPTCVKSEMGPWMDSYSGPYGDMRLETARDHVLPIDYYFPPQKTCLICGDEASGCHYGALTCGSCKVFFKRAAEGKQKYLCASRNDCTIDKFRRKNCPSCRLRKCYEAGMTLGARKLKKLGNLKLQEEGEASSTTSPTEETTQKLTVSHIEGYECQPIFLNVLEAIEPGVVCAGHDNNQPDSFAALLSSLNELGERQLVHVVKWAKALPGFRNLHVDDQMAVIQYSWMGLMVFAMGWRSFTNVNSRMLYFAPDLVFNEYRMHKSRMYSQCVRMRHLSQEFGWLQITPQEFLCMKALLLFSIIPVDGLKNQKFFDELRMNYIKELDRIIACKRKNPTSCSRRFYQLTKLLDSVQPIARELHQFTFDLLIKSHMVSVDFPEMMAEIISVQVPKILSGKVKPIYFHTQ

| SMILES | outcome | AC50 |
| --- | --- | --- |
| CCOC(=O)CC(SP(=S)(OC)OC)C(=O)OCC (stereo not given) | inactive | – |
| N#CC(CCc1ccc(Cl)cc1)(Cn1cncn1)c1ccccc1 (stereo not given) | inactive | – |
| CS/C(C)=N/OC(=O)N(C)SN(C)C(=O)O/N=C(\C)SC | – | 84.1 µM (active) |
| CCCC1COC(Cn2cncn2)(c2ccc(Cl)cc2Cl)O1 (stereo not given) | – | 89.2 µM (active) |
| Cc1cc(Cl)ccc1OCC(=O)O | inactive | – |
| CC(C)Oc1cc(-n2nc(C(C)(C)C)oc2=O)c(Cl)cc1Cl | inactive | – |
| N#Cc1cc(Br)c(O)c(Br)c1 | inactive | – |
| N#Cc1nn(-c2c(Cl)cc(C(F)(F)F)cc2Cl)c(N)c1S(=O)C(F)(F)F (stereo not given) | inactive | – |
| CCCCNC(=O)n1c(NC(=O)OC)nc2ccccc21 | inactive | – |
| O=C(Nc1ccccc1)Nc1ccnc(Cl)c1 | inactive | – |
